# Source: PubChem
# Shown is part of a subset that was picked to be rich in hits.
# MgrA-DNA mod: modulators of Staphylococcus aureus MgrA DNA binding | fluorescence polarization | inhibition, % (concentration not given with the values) | AID 602314 | 84,000 tested, 0.13% active; in the data active = inhibition above about 30%, passing the limit was not always enough;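 also: 0% = protein plus DNA without compound and 100% = DNA alone without protein; higher means less MgrA bound to DNA so lower polarization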
# Starred values were filed as active, the others as inactive.
SMILES,MgrA-DNA mod
O=C(NC1(C(=O)O)CC1)OCC1c2ccccc2-c2ccccc21,-2.0
CC1=NN(c2cccc(C(=O)O)c2)C(=O)/C1=C/c1ccc(-c2cccc(Cl)c2C)o1,96.0*
O=C(CSc1nnc(-c2ccco2)c(-c2ccco2)n1)N1c2ccccc2Sc2ccc(Cl)cc21,21.9
O=C1c2ccccc2-c2nc(-c3ccccc3)cc3cccc1c23,3.3
CC1=C(C(=O)OCC2CCCO2)C(c2ccc(C)o2)C2=C(CCCC2=O)N1 (stereo unspecified),-2.7
COc1ccc(N2C(=O)/C(=C\c3ccc(C(C)C)cc3)C(=O)NC2=S)cc1,-0.2
COc1ccccc1C1CC(c2ccc(Br)cc2)=NN1CN1C(=O)C(=O)c2ccccc21 (stereo unspecified),-0.6
COC(=O)C(NC(=O)Nc1ccccc1)C(C)C (stereo unspecified),-1.4
Cc1c(C(=O)O)cc(-c2ccccc2)n1CCSCc1c(F)cccc1Cl,-2.8
CC1(C)CC(=O)C2=C(C1)NC1=C(C(=O)CC(C)(C)C1)C2c1cccs1,2.7
Cc1ccc(N2C(=O)NC(=O)/C(=C/c3ccc(Br)o3)C2=O)cc1Cl,48.8*
Cc1ccc(C)n1NC(=O)c1cccc(Br)c1,1.1
Cc1ccc(N2C(=O)NC(=O)/C(=C/c3cc(Br)c(O)cc3O)C2=O)cc1,13.7
Cc1ccc(C(=O)Nc2nc3c(s2)CCCC3)cc1,0.3
CCSc1nc(C)c2cc(OC)ccc2n1,1.2
CCCCc1c(C(=O)O)cccc1C(=O)O,0.1
CCOC(=O)Nc1c[nH]c2c(C)cccc2c1=O,0.3
CCOC(=O)c1ccc(N=C2SC(C(=O)Nc3cccc(Cl)c3)CC(=O)N2C)cc1 (stereo unspecified),1.4
CCOc1ccc(S(=O)(=O)NCc2ccccc2)cc1-c1nc2c(C(C)(C)C)nn(C)c2c(=O)[nH]1,1.5
OC(CN1CCc2ccccc2C1)C(F)(F)F (stereo unspecified),0.6
O=C(O)c1cc2c3c(c1)C1C=CCC1C(c1ccc(F)cc1)N3CC1CC=CC21 (stereo unspecified),45.5
CC(C)c1cc2cc(/C=C/C(=O)O)c(O)cc2o1,60.4*
c1ccc(-c2noc(CNC3CCCCC3)n2)cc1,-0.5
Cc1ccc(C)n1-c1cccc(C(=O)O)c1,102.8*
Cc1cccc(-c2ocnc2C(=O)Nc2ccc(N3CCN(S(C)(=O)=O)CC3)cc2)c1,2.1
